This is a sample that favours compounds with a hit; in the whole collection about 2.5% have one here.
hiPSC survival: enhancers of single-cell hiPSC survival, primary screen, ATPlite luminescence; 100% = ROCK inhibitor wells, 0% = DMSO; survival enhancement, % at 20 µM; 0.044% of 360,000 active; AID 602274, 2012; in the data active = survival enhancement above about 18%;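 also: cells exposed to compounds for 16 hours before the ATP read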
CRFR2-BP ag: agonists of CRF-BP/CRF-R2 complex, primary screen, cell-based, HEK293, calcium dye fluorescence, uHTS | calcium dye fluorescence (FLIPR); percent of saturating CRF peptide response | activation, % at 13.2 µM | 0.46% of 350,000 active | AID 588473, 2011;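 active = activation of at least 50%, plus an integration ratio under a set limit after plate pattern correction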
TAG inh: inhibitors of triacylglycerol accumulation, primary screen, cell-based, uHTS, fluorescence, H9c2; H9c2 cells, Nile Red lipid (TAG) fluorescence; cells loaded with 200 µM oleic acid; inhibition, % at 12.5 µM; 0.66% of 230,000 active;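 active = pattern-corrected inhibition of lipid staining of at least 50% with the nuclear-stain viability signal not falling by more than 50%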
Cardio protect: cardioprotection against H2O2-induced cell death, primary screen, uHTS, H9c2 cells, ATPLite luminescence; protection from H2O2 cell death, % at 20 µM; 0.63% of 360,000 active; H9c2 cardiomyocytes, H2O2 injury protection, 2 h; AID 588492, 2011;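 active = compounds giving at least 50% protection of heart cells from peroxide-induced death in the single-dose screen, raw or plate-pattern-corrected value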
CRFR2-BP antag: antagonists of CRF-BP/CRF-R2 complex, primary screen, cell-based, HEK293, calcium dye fluorescence, uHTS. CRF-induced calcium fluorescence. 0.59% of 350,000 active. inhibition, % at 11.8 µM;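 active = inhibition of the ligand-induced calcium signal above about 50% at the single tested concentration, limit read from the data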
SKN-1 block: suppressors of acrylamide-induced Pgst-4::GFP reporter in worms, primary screen, SKN-1 inhibitor project, whole organism, uHTS, GFP/RFP fluorescence ratio, strain VP596; C. elegans VP596 Pgst-4::GFP/RFP ratio, 24 h; inhibition, % at 21.8 µM; 0.49% of 360,000 active;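 active = interference check ratio from 0.5 to 1.5 plus GFP to RFP signal ratio inhibition reaching or exceeding a fixed threshold, cut at about 30% in these data, passing the limit was not always enough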
Numbers stand for hits; i = inactive; nt = no result given.

SMILES	hiPSC survival	CRFR2-BP ag	TAG inh	Cardio protect	CRFR2-BP antag	SKN-1 block
CSCCC(C(=O)NC(C)(C)C)n1c(-c2ccc(C)cc2)nc2ccccc21 (stereo not drawn)	nt	nt	nt	nt	nt	i
CC1(C)S[C@@H]2[C@H](NC(=O)Cc3ccccc3)C(=O)N2[C@H]1C(=O)O	i	i	i	i	i	i
FC(F)(F)c1cnc(NNC(=S)Nc2ccc(Cl)cc2)c(Cl)c1	i	52	i	i	i	i
COCCn1c(SCC(=O)c2ccc3c(c2)OCCO3)nnc1-c1ccco1	i	i	i	i	98	i
Clc1ccc(OCCCc2nc(-c3ccncc3)no2)c(Cl)c1	i	i	i	i	i	43.3
CS(=O)(=O)N1CCc2cc(S(=O)(=O)N3CCN(Cc4ccc5c(c4)OCO5)CC3)ccc21	i	i	nt	i	56.6	i
Cn1c(=O)c2c(ncn2CC(=O)NCc2cccnc2)n(C)c1=O	26.5	i	nt	i	i	i
CCOc1ccc2c(=O)c(Oc3ccccc3OCC)coc2c1	i	i	i	i	i	36
CNc1c2cccc(C)c2nc2c(C(=O)NCCN(C)C)cccc12	i	53.8	i	i	i	i
O=C(CSc1nc2ccccc2c(=O)[nH]1)N1CCN(S(=O)(=O)c2ccccc2)CC1	i	i	nt	56	i	i
CCCCCCSc1ccc([C@H]2N[C@@](Cc3ccccc3)(C(=O)OC)[C@H]3C(=O)N(C)C(=O)[C@@H]23)cc1	i	i	i	77	i	i
Cc1c(C(=O)N2CCCCC2)oc2ccccc12	i	i	i	i	i	i
CCCCn1cnc2c(SCc3ccccc3F)nc(N)nc21	i	i	i	i	i	i
Cc1ccc(S(=O)(=O)NC(C(=O)N2CCOCCOCCOCC2)c2ccccc2)cc1 (stereo not drawn)	i	i	nt	i	i	i
CCOc1ccc(S(=O)(=O)Nc2ccc(C(=O)N3CCCC3)cc2)cc1	i	i	i	i	i	i
CCCNc1ccc(C(=O)OCC)cc1[N+](=O)[O-]	i	i	i	i	61.2	i
COc1ccc(-c2noc(C(=O)NCc3ccccc3Cl)n2)cc1OC	i	i	i	i	i	i
C[C@@H]1CN([C@H](C)CO)C(=O)CCCn2cc(nn2)CO[C@H]1CN(C)C(=O)c1ccc2ccn(C)c2c1	i	nt	nt	i	nt	i
Cc1cc(C)cc(NC(=O)Nc2ccc3c(c2)N(C)C(=O)CS3)c1	i	i	i	i	i	i
Cc1cccc(NC(=O)c2cccc(S(=O)(=O)N(C)C3CCCCC3)c2)n1	i	i	i	i	i	i
CCCNC(=O)c1ccc2c(=O)c(O)c(-c3ccc(C)cc3)[nH]c2c1	i	i	i	54	i	i
CC(C(=O)NC1CCCC1)N(C(=O)Cn1nnc(-c2ccc(F)cc2)n1)c1ccccc1F (stereo not drawn)	i	i	nt	64	i	i
COc1ccc2[nH]cc(CCNC(=O)Nc3ccccc3C)c2c1	i	i	i	i	i	i
O=C(Nc1nnc([C@@H]2C[C@H](O)[C@@H](CO)O2)s1)Nc1ccccc1F	i	nt	i	i	nt	i
COc1ccc2[nH]c(=O)c(CN(C(=O)NC3CCCCC3)C3CCCCC3)cc2c1	i	i	nt	i	i	i
SMILES	hiPSC survival	CRFR2-BP ag	TAG inh	Cardio protect	CRFR2-BP antag	SKN-1 block
CCOc1ccc(NS(=O)(=O)c2ccc(C(=O)NCC3(N(C)C)CCCCC3)cc2)cc1	i	51	i	i	i	i
O=C(CSc1nc(-c2cccs2)cc(C(F)(F)F)n1)NCCCN1CCOCC1	i	i	i	i	i	i
COC(=O)c1ccc(/C(O)=C(\C#N)c2nc3ccccc3s2)cc1	i	i	nt	i	51	i
CCCS(=O)(=O)NC(=O)C1(C)CCN(C(=O)c2ccccc2C(F)(F)F)C1 (stereo not drawn)	i	nt	i	i	nt	i
COCCNc1ncnc2c1ncn2[C@H]1CN(Cc2ccccc2)C[C@@H](CO)O1	i	nt	i	i	nt	i
COc1cc(-c2cc3nc(NCCc4ccncc4)ccn3n2)cc(OC)c1OC	i	nt	i	i	nt	i
CC1=C(C(=O)N(C(C)C)C(C)C)CC(CC(=O)NC2CCCC2)C(=O)N1Cc1ccc(C(C)(C)C)cc1 (stereo not drawn)	i	nt	nt	i	nt	i

Source: PubChem BioAssay (Sanford-Burnham Center for Chemical Genomics)
